KB-V1 MDR tox: qHTS assay for MDR1-selective chemotherapeutics: Primary screen using the drug-selected MDR subline cells KB-V1. 400,000 tested, 3.4% active. Potency, µM (highest dose often 46.1 µM), hits mostly cytotoxic. KB-V1 MDR cells viability, CellTiter-Glo, 72 h; also: nearly all actives have a fitted effect of over 60% in size
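Compound-treated KB-V1 multidrug-resistant cells, 72 h, 37 degrees C; viability by CellTiter-Glo. Fitted qHTS curves give the values.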
HT1080 IDH1KD tx: qHTS for induction of synthetic lethality in tumor cells producing 2HG: qHTS for the HT-1080-IDH1KD cell line; HT-1080 IDH1 knockdown viability, ATP luminescence, 48 h; Potency, µM (top dose mostly 46.1 µM), hits mostly cytotoxic; 360,000 tested, 2% active; AID 686971, 2013
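In this qHTS, HT-1080 cells depleted of IDH1 are exposed for 48 h at 37 °C to compound titrations. Toxicity is scored from CellTiter-Glo luminescence, with DMSO as full viability and medium alone as none.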
HT1080NT lethal: qHTS for induction of synthetic lethality in tumor cells producing 2HG: qHTS for the HT-1080-NT fibrosarcoma cell line. HT-1080-NT fibrosarcoma viability, CellTiter-Glo ATP luminescence, 48 h. Potency, µM (top dose mostly 46.1 µM), actives largely listed as cytotoxic. 360,000 tested, 1.6% active;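 also: NT is the 2HG producing partner of a matched IDH1 knockdown line; nearly all actives have a fitted effect of over 55% in size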
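Toxicity toward the 2HG-producing NT line was scored as %Activity, normalised to DMSO and no-cell wells, from CellTiter-Glo luminescence after 48 hours' treatment.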
TDP1 cell noCPT: qHTS for Inhibitors of human tyrosyl-DNA phosphodiesterase 1 (TDP1): qHTS in cells in absence of CPT. Potency, µM (doses to about 46.2 µM), most hits filed as inhibitors. 420,000 tested, 15% active. DT40 Tdp1-/- hTDP1 cells, no CPT, ATP luminescence, 48 h; also: nearly all actives have a fitted effect of over 55% in size
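Stably hTDP1-transfected Tdp1-null chicken DT40 cells were treated with library compounds minus camptothecin and grown for at least 48 hr at 37 °C, after which cellular ATP was quantified by luminescence.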
KB-3-1 cytotox: qHTS assay for MDR1-selective chemotherapeutics: Primary screen using the parental adenocarcinoma cell KB-3-1; Potency, µM (top dose mostly 46.1 µM), hits mostly cytotoxic; AID 1347075, 2019; KB-3-1 viability, CellTiter-Glo ATP luminescence, 72 h; 400,000 tested, 1.4% active; also: nearly all actives have a fitted effect of over 60% in size
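Here the drug-naive KB-3-1 line serves as comparator for MDR sub-line selectivity; cells received compound titrations, 72 h at 37 °C, then CellTiter-Glo readout.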
TDP1 cell CPT: qHTS for Inhibitors of human tyrosyl-DNA phosphodiesterase 1 (TDP1): qHTS in cells in presence of CPT; 420,000 tested, 12% active; chicken DT40 Tdp1-/-;hTDP1 cells + 20 nM CPT, ATP luminescence, 48 h; Potency, µM (top dose mostly 46.2 µM), most hits filed as inhibitors; also: nearly all actives have a fitted effect of over 55% in size
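Chicken DT40 Tdp1-/- cells stably complemented with human TDP1 were seeded at 400 cells/well in medium containing 20 nM camptothecin, exposed to pin-transferred compounds, and grown at 37 °C for at least 48 hr. Viability was read as ATP luminescence.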
Hits are given with their value; n = inactive; u = inconclusive; x = no result shown; [ ] = remark or other dose. In the library only some 19% were active in any assay of this set; here they are far more common. Calls follow the shape of the dose curve; as a rule, active = well fitted curve in the direction sought with a large enough effect; inconclusive = small, poorly fitted or top-dose-only effect, or another doubt; inactive = no such curve, though single readings can be large; an effect the other way counts as inactive or inconclusive.

SMILES	KB-V1 MDR tox	HT1080 IDH1KD tx	HT1080NT lethal	TDP1 cell noCPT	KB-3-1 cytotox	TDP1 cell CPT
CC(C)c1ccc(-c2nc3c([nH]2)c(=O)n(C)c(=O)n3C)cc1	n	n[9.24 µM]	n	n	n	n
CC(C)=CCC[C@H](C)C[C@@H]1CC2=C(C(=O)OC(C)(C)O2)[C@H](c2ccc(Cl)cc2)O1	n	n	n	u	n	u
Fc1ccc(-c2csc3ncnc(N4CCc5ccccc5C4)c23)cc1	u	n	n	u	n	16µM
Cc1ccc(-n2ncc3c(N4CCN(C)CC4)ncnc32)cc1C	n	x	x	u	n	u
Cc1ccsc1CN1CCc2nc(Nc3ccccc3)ncc2C1	n	x	x	u	u	u
CNC(=S)N/N=C(\C)c1ccc(Cl)s1	n	n	n	4.61µM	n	2.91µM
CCC(C)NCCOCCOc1ccccc1-c1ccccc1 (stereo not given)	n	u	u	u	n	u
Cc1ccc(C)n1-c1ccc(C(=O)NCC2CCCO2)cc1 (stereo not given)	n	n	n	13µM	n	13µM
Cc1cc(/C=C2\C(=O)NN(c3ccccc3)C2=O)c(C)n1-c1ccccc1O	n	n	n	14.6µM	n	u
Nc1ccc2nc(SCC(=O)N3CCOCC3)sc2c1	n	n	n	n	n	n
CN(Cc1ccccc1)C(=O)c1cccc(NC(=O)Cc2cccc([N+](=O)[O-])c2)c1	u	n	n	23.1µM	n	u
C[C@@H]1CN([C@@H](C)CO)C(=O)CCCn2nncc2CO[C@@H]1CN(C)S(=O)(=O)c1ccc(F)cc1	n	n	n	n	n	n
COc1ccc(OC)c(Nc2ncc3c(n2)CCN(Cc2cc(OC)c(OC)c(OC)c2)C3)c1	n	x	x	7.3µM	n	5.8µM
CCOC(=O)C1=CN(CC2CCCO2)C=C(C(=O)OCC)C1c1ccccc1C(F)(F)F (stereo not given)	n	n	u	18.4µM	n	u
COc1cc(C2=NOC(C(=O)NCc3ccc(F)cc3)C2)cc(OC)c1OC (stereo not given)	1.5µM	0.71µM	1.1µM	0.58µM	1.5µM	0.82µM
COc1cccc(C(=O)NCCS(=O)(=O)N(C)Cc2ccccc2)c1	18µM	n	n	u	n	n
CCCCCn1cc2c(c1-c1ccc(Br)cc1)c(=O)n(C)c(=O)n2C	n	x	x	21µM	n	18µM
Cc1cccc(C)c1NC(=O)C1C(c2ccc3c(c2)OCO3)=Nc2ccccc2N1C(=O)c1cccc2ccccc12 (stereo not given)	n	n	n	7.31µM	n	6.51µM
Cc1c(C(=O)Nc2nc3ccccc3[nH]2)oc2c(Cl)cccc12	u	n	n	16.4µM	u	u
COCCCN1C(=O)C(CC(=O)NC2CC2)CC(C(=O)N2CCOCC2)=C1C (stereo not given)	u	n	n	n	n	n
Cc1c(Cl)c([N+](=O)[O-])nn1Cc1ccc(C(=O)Nc2ccc(Cl)cn2)o1	3.7µM	n	n	u	n	n
O=C(N/N=C\c1c(O)ccc2ccccc12)c1ccc(O)cc1	n	u	u	6.5µM	n	u
O=C(NCc1ccc(F)cc1)C1CCN(C(=O)c2ccc(-n3ccc4ccccc43)s2)CC1	n	x	x	14.6µM	n	16.4µM
CN(C)c1ccc(CN(C(=O)/C=C/c2ccccc2Cl)C2CCS(=O)(=O)C2)cc1 (stereo not given)	n	n	n	21µM	n	u
